17 molecules from PubChem BioAssay (NCATS) can be followed below.

Records with an inconclusive call do not appear. Entries that show only a call come without a potency. Calls of active or inactive are those of the source. Calls follow the shape of the dose curve; as a rule, active = well fitted inhibition curve with a large enough effect; inconclusive = small, poorly fitted or top-dose-only effect; inactive = no such curve, though single readings can be large or run the other way.
Potency is read from the fitted curve at half-maximal effect.

The target in this assay is Retinaldehyde dehydrogenase 3 (Homo sapiens) (UniProt P47895). The assay can be described thus: qHTS for Inhibitors of the Aldehyde Dehydrogenase Family (ALDH1A3) Primary screen (AID 2061315). As to conditions: ALDH inhibition qHTS; series mostly up to 56 µM. (In qHTS, concentration-response curves come from the screen itself.)
As for `CNc1oc(-c2cccc3ccccc23)nc1C(=O)Nc1cccc(C#N)c1`, the Potency result was “inactive”. For `O=c1c2ccccc2nc2sc(Nc3ccc(Oc4ccccc4)cc3)nn12` the value was “inactive”; for `S=C(Nc1cc(Cl)ccn1)N1CCN(c2ccc(Cl)cc2Cl)CC1`, “inactive”. Turning to `COCCNc1ccc(NC(=O)c2cccs2)cn1`, the Potency result was “inactive”. `NC(=O)C1CCN(c2nc(-c3cccc4sc5ccccc5c34)cs2)CC1`: the Potency entry was “inactive”.

As to `Cc1cc(NS(=O)(=O)c2ccc(NS(=O)(=O)Cc3ccc(Cl)c(Cl)c3)cc2)no1`, the Potency entry is “inactive”. Take `Cc1nc(CN(C)c2ncnc3cc(-c4ccc5c(c4)OCO5)ccc23)cs1`: the Potency result was “inactive”. Turning to `COc1ccc(C2Cc3ccccc3C(=O)N2Cc2ccccc2)cc1COc1ccc(NC(C)=O)cc1` (configuration not stated), the Potency result is “inactive”. For `CN1CCN(c2cccc(Nc3nn4c(=O)c5ccc(Br)cc5nc4s3)c2)CC1` the value was “inactive”.

As to `O=[S+]([O-])(Nc1ccc2ccccc2c1)c1ccc(NCc2ccc(Cl)cc2O)cc1`, the Potency result is “inactive”. As for `O=C(NCc1nnc(C(=O)Nc2ccc(C(F)(F)F)cc2Cl)o1)c1ccccc1`, the Potency result is “inactive”. Then `COc1ccc(CC(NC(C)=O)C(=O)O)cc1` (configuration not stated), with “inactive”; and `COc1ccnc(CS(=O)c2nc3cc(OC(F)F)ccc3[nH]2)c1OC` (configuration not stated), with 31.6 µM (active). Then `O=C(Nc1ccc2ccccc2c1)Nc1nnc(-c2ccccn2)s1`, with “inactive”; and `Cn1ncc2ccc(-c3ccc4ncnc(NCc5cccs5)c4c3)cc21`, with “inactive”.

On to `CCOC(=O)c1ccc(-c2ccc3ncnc(N(C)Cc4ccc(C)o4)c3c2)o1`, for which the Potency result was “inactive”. Consider `Cc1ccnc(NC(=S)N2CCN(c3ccccc3C(F)(F)F)CC2)c1`, for which the Potency result was “inactive”.
